High-throughput results (PubChem BioAssay)
HCV inh = qHTS Assay for Inhibitors of Hepatitis C Virus (HCV); 3.4% of 340,000 active; Huh7.5.1 HCVcc-Cre infection, luciferase reporter, 44 h; Potency, µM (highest dose often 41.8 µM), without a hit: at the top dose activity change, negative = inhibition, actives largely listed as inhibitors; active = well fitted inhibition curve with a large enough effect; inconclusive = small, poorly fitted or top-dose-only effect, or another doubt; inactive = no such curve, though single readings can be large or run the other way; note: potency is the fitted concentration of half-maximal effect
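Seed cells (1,000/well) for 4 h; treat with compound and infect with HCVcc-Cre, moi about 0.5. Incubate 44 h, then detect luciferase activity.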
VACV mCherry inh = qHTS for Stage-Specific Inhibitors of Vaccinia Orthopoxvirus: mCherry Reporter Primary qHTS. Potency, µM (highest dose often 36.5 µM), inactives show at the highest dose activity change, negative = inhibition, most hits filed as inhibitors. 0.63% of 310,000 active. AID 720579, 2013. Vaccinia virus mCherry reporter infection, fluorescence; calls by dose curve; tested in A549 cells; note: potency is the fitted concentration of half-maximal effect; nearly all actives have a fitted effect of over 35% in size
FMDV antiviral = High Throughput Screening for Foot and Mouth Disease Virus Antivirals | FMDV antiviral cell-based qHTS | Potency, µM (top dose mostly 57.9 µM), for inactives: at the top dose activity change, negative = inhibition, most hits filed as inhibitors | 1.2% of 410,000 active | AID 1159524, 2015; calls by dose curve; tested in HEK293T cells; note: read-out not given here; potency is the fitted concentration of half-maximal effect; nearly all actives have a fitted effect of over 45% in size
Vaccinia Venus = qHTS for Stage-Specific Inhibitors of Vaccinia Orthopoxvirus: Venus Reporter Primary qHTS; Potency, µM (highest dose often 36.5 µM), for inactives: at the highest dose activity change, negative = inhibition, most hits filed as inhibitors; Vaccinia virus Venus reporter expression, fluorescence; 0.46% of 330,000 active; calls by dose curve; tested in A549 cells; note: potency is the fitted concentration of half-maximal effect; nearly all actives have a fitted effect of over 30% in size
HCMV antiviral = qHTS Assay for inhibitors of the human cytomegalovirus (HCMV) | AID 1259415, 2018 | 4.5% of 410,000 active | activity change, negative = inhibition, % at 57.5 µM | HFF cells, HCMV-luciferase reporter, 72 h; hits give low values; in the data active = activity change below about -60%; inconclusive = no clear call, values can overlap the other calls; inactive = above about -39%
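After 16 h attachment at 37C, HFF cells received test compound and HCMV-luciferase (1 PFU/cell); reporter luminescence read 72 h later, data normalized against buffer-only and known inhibitor Salinomycin.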
* hit, by the source's call; i = inactive; u = inconclusive; x = no result shown; + = active, no number; ! = a repeat was not active; [ ] = dose if it differs, or a comment. Rows were chosen to be rich in hits. Some 7.3% of all compounds tested hit in one or more screens of this group. % is set by controls: 0 for no effect and ±100 for the full control effect.

SMILES | HCV inh | VACV mCherry inh | FMDV antiviral | Vaccinia Venus | HCMV antiviral
CCN(CC)S(=O)(=O)c1ccc(C(=O)NCC2CCCCC2)cc1 | 5% | -2% | -12% | -12% | -3
Fc1ccc(C2CCNCC2COc2ccc3c(c2)OCO3)cc1 (stereo not drawn) | 14µM* | u | -15% | -22% | -34
COc1cc(N/N=C/c2ccccc2O)ncn1 | u | 14µM* | 14% | u | -103*
O=C(COc1ccc(-c2ccccc2)cc1)N/N=C/c1cc(O)ccc1Br | -15% | -12% | -17% | u | -61*
COCCSc1ccccc1C(=O)Nc1ccc([N+](=O)[O-])cc1OC | u | x | -12% | x | 80
CCOC(=O)c1c(-c2ccccc2)[nH]c2ccc(O)cc12 | 11µM* | x | u | u | -12
OC1CC2CCC(C1)N2CCCN1c2ccccc2Sc2ccc(Cl)cc21 (stereo not drawn) | u | u | -22% | 11µM* | -65*
COc1ccc(-c2nc(CSCC(=O)N3CCN(c4ccc(F)cc4)CC3)c(C)o2)cc1 | x | u | 13µM* | u | -90*
CC(C)C[C@@H]1COc2cc(NCCO)ccc2S(=O)(=O)N1 | x | x | x | x | -7
CCc1ccc(C(=O)Cn2ccsc2=N)cc1 | -8% | -17% | 30% | -26% | 159
Cc1ccc(NC(=O)c2ccc(N3CCOCC3)c([N+](=O)[O-])c2)cc1S(=O)(=O)N1CCOCC1 | 3.5µM* | -12% | 13µM* | -23% | -98*
COc1ccccc1-c1ccc(NC2CCCCC2)nn1 | 22µM* | x | 47% | x | 50
CCOC(=O)c1c(C)c(-c2ccccc2)n(CC(=O)NCc2ccccc2)c1C | x | i | -7% | -19% | -3
CC(C)(C)c1ccc(Oc2nc3ccccn3c(=O)c2/C=C(\C#N)c2nc3ccccc3[nH]2)cc1 | x | -14% | -6% | 2% | 16
COc1ccc(C(=O)COC(=O)c2ccc(N(C)C)cc2)cc1 | -7% | 0% | 25% | -11% | -10
CN(C)CCC(=O)N1c2ccccc2Sc2ccc(C(F)(F)F)cc21 | u | x | -16% | x | -5
O=C(OCc1cn([C@@H]2CN(CC3CCCCC3)[C@@H](c3ccccc3)C[C@H]2O)nn1)c1ccccc1 | x | u | -9% | -21% | -14
Clc1ccc(Nc2ncnc3ccc(Br)cc23)cc1 | u | u | x | u | -83*
COC(=O)c1ccc([C@H]2CC(=O)O2)cc1 | 31% | 11µM* | -23% | u | 39
CCOc1ccccc1Nc1cc(-c2ccccc2)nc(C)n1 | x | -5% | -25% | -5% | -14
Cc1cc(C)nc(SCC(=O)NC(=O)c2ccccc2O)n1 | 10% | -13% | -7% | -9% | 8
CCc1nc2nc(C)cc(Nc3cccc(C(F)(F)F)c3)n2n1 | u | x | 0% | 10µM* | 60
S=c1[nH]nc(COc2ccccc2)n1/N=C/c1ccccc1Cl | 26% | -13% | 3% | -19% | u
O=C(O)COc1ccccc1/C=N/NC(=O)c1cc(-c2ccccc2)nc2ccccc12 | 12% | -15% | -8% | -11% | +
COc1ccc(C2=NS(=O)(=O)N(C)C(C(=O)N3CCc4ccccc4C3)=C2)cc1OC | 10µM* | -21% | 28µM* | -7% | -28
SMILES | HCV inh | VACV mCherry inh | FMDV antiviral | Vaccinia Venus | HCMV antiviral
Cc1ccc(C(=O)C[n+]2ccc(Cc3ccccc3)cc2)cc1 | u | -14% | -17% | -7% | -88*
COc1ccc2c(C(=O)CCl)c[nH]c2c1 | u | x | 35µM* | x | -101*
Cc1ccc(S(=O)(=O)N2CC=C(c3c(C)n(CC(=O)N4CCCC4)c4ccccc34)CC2)cc1C | x | -8% | -10% | -7% | -16
COc1ccc(CN2CCN(C(C)=O)CC2)cc1OC1CCN(C(=O)c2ccc3[nH]c(C)c(C)c3c2)CC1 | x | -10% | -17% | 2% | x
O=C(Nc1ccccc1O)c1cc(S(=O)(=O)N2CCOCC2)ccc1Cl | -4% | x | 0% | -13% | x
COc1ccc(NS(=O)(=O)c2cc(NC(=O)c3ccco3)ccc2N2CCCC2)cc1 | 10µM* | -17% | 50% | -7% | -12
COc1cc(C#Cc2c(-c3ccccc3)n(C)c3ccccc23)cc(OC)c1 | -28%[8.37 µM] | u | -1% | 4% | -5
CN(Cc1ccc(F)cc1)C(=O)C(Cc1ccccc1)NC(=O)c1ccccc1 (stereo not drawn) | -18% | 5% | -15% | -4% | -17
S=C(Nc1cc(Cl)cc(Cl)c1)NC1CCN(Cc2ccccc2)CC1 | 10µM* | x | -17% | x | -100*
CN(CC(=O)Nc1ccc(F)cc1)C(=O)c1ccncc1 | 9% | -16% | 12% | -8% | -72*
Oc1ccccc1C1SC(c2ccccc2O)SC(c2ccccc2O)S1 (stereo not drawn) | u | u | -20% | u | -34
CC(=O)Nc1ccc(N/C=C/C(=O)c2ccc(C)o2)cc1 | 17% | -12% | 60% | -13% | -27
COc1ccc(CCNc2ncnc3c2oc2ccccc23)cc1OC | 3.2µM* | -21% | x | u | -92*
Cc1cnc(NC(=O)C2CC=CCC2)s1 (stereo not drawn) | 5% | -1% | 53% | 3% | -30
COc1ccc(-c2cc(C(F)(F)F)nc(S(=O)(=O)CCC(=O)N3CCOCC3)n2)cc1 | -17% | x | -11% | -3% | 96
Cc1cccc(N2CCN(C(=O)Cn3nc(C)c4sc5ccccc5c4c3=O)CC2)c1C | x | -11% | -11% | -3% | 9
Cc1cc(Cl)ccc1NC(=O)COC(=O)c1cc([N+](=O)[O-])ccc1N1CCOCC1 | 2.5µM* | i | 0% | -17% | -24
Cc1ccccc1C(=O)N1CCN(c2ncnc3c2cnn3-c2ccccc2)CC1 | 7.9µM* | x | 20µM* | x | u
C=C(C)COc1ccc2c(CC)cc(=O)oc2c1C | 11µM* | 14% | 2% | -4% | -12
CN1CCN(S(=O)(=O)c2cccc(C(=O)N(C)CC(=O)Nc3ccc(Cl)c(Cl)c3)c2)CC1 | -14% | x | u | x | -23
O=C(N/N=C/c1ccc(OCc2ccc(F)cc2)cc1)c1ccccc1 | -10% | u | 42% | -18% | -12
CCOC(=O)Cc1csc(NC(=O)CSc2ncnc3c2cnn3-c2ccc(OC)cc2)n1 | u | i | 22µM* | -26% | -2
N=c1c2c(-c3ccccc3)c(-c3ccccc3)n(Cc3ccccc3)c2ncn1CCCn1ccnc1 | 0.5µM* | x | -26% | 14µM* | -74*
COC(=O)CC1=C(C(=O)OC)C(c2cccc(OCC(N)=O)c2)C(C#N)=C(N)O1 (stereo not drawn) | -10% | -5% | -10% | 4% | -101*
CCn1c(SCc2nc3ccccc3[nH]2)nnc1-c1ccc(OC)cc1 | u | x | u | x | -73*
CCN(CC)S(=O)(=O)c1ccc2c(c1)nc(CN(C)C(=O)Nc1ccc(F)cc1)n2C | x | -5% | -27% | -16% | 4
O=C(CC(c1ccccc1)c1cc(Br)ccc1O)NCCN1CCOCC1 (stereo not drawn) | 6% | -24% | -13% | -15% | 71
